High-throughput results from PubChem.
Only some compounds are listed: those with a hit (about 4.8% of all), similar ones and a draw of the others.
ATXN2 expr inh – reduces ATXN2 reporter expression in HEK-293 cells; HEK-293 ATXN2-luciferase reporter, luminescence, 24 h; 360,000 compounds, 0.72% hits; Potency, µM (doses to about 57 µM), for inactives: top-dose activity change, negative = inhibition, usual class: inhibitors; AID 1745845; note: potency is the fitted concentration of half-maximal effect; % is set by controls: 0 for no effect and ±100 for the full control effect; nearly all actives have a fitted effect of over 55% in size
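ATXN2-luciferase reporter cells (luciferase flanked by upstream and downstream ATXN2 gene portions) were treated 24 h at 37 °C with compounds at up to 57 uM. SteadyGlo luminescence gave expression; GF-AFC fluorescence gave viability.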
DRD3 agonist – activates the human D3 dopamine receptor; max activation, %; 410,000 compounds, 0.58% hits; P35462; AID 652048; D3R DiscoveRx beta-arrestin cells, luminescence, 90 min; in the data active = max activation above about 30%; note: 0% is about no effect
Target sequence (P35462 whole entry, looked up): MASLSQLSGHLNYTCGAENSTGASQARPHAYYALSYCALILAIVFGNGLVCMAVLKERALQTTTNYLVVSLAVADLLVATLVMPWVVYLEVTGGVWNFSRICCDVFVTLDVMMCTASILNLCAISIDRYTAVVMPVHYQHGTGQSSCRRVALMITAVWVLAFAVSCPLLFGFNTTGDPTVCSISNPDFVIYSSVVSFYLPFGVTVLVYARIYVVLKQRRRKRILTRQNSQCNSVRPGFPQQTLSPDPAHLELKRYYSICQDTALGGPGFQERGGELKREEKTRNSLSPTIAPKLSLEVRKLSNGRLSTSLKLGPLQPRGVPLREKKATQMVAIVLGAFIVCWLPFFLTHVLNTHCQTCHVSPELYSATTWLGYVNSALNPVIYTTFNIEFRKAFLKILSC
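Cells at 1500/well, incubated overnight, then treated with pinned compounds (dopamine as control) for 90 min at 37 degrees C. DiscoveRx reagent added for 30 - 60 minutes at room temperature; luminescence read.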
DRD3 antagonist – antagonists of human D3 dopamine receptor; AID 652054; 360,000 compounds, 2.5% hits; D3R cells, DiscoveRx beta-arrestin luminescence, antagonist mode; hits give low values; P35462; max response, negative = inhibition, %; in the data active = max response below about -50%; inconclusive = no clear call, values can overlap the other calls; note: % is set by controls: 0 for no effect and ±100 for the full control effect
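Cells expressing the human receptor were seeded at 1500 cells/well, incubated overnight at 37 degrees C in 5% CO2, then exposed to library compounds with dopamine controls for 90 minutes at 37 degrees C before luminescent detection.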
TGFb inhibitor – inhibitors of TGF-b signaling; HepG2 CAGA-GFP TGF-b/SMAD3 reporter, GFP fluorescence, 18 h; TGF-beta stimulated, 500 pg/mL final; Potency, µM (titrated, usually from 46.1 µM), for inactives: at the highest dose activity, negative = inhibition, hits mostly inhibitors; 410,000 compounds, 1.2% hits; note: potency is the fitted concentration of half-maximal effect; % is set by controls: 0 for no effect and ±100 for the full control effect; nearly all actives have a fitted effect of over 65% in size
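Read-out: total well GFP (ex488/em500-530) summed from mean per-cell fluorescence. Cells: HEPG2 CAGA-GFP, 1% FBS DMEM, 18 h at 37 degrees C with 500 pg/mL final TGF-beta. Unstimulated wells served as the full-inhibition control; stimulated DMSO wells = 0%.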
S2 tox – cell viability loss in ATXN counter-screen; Potency, µM (series often up to 56.7 µM), actives largely listed as cytotoxic; 400,000 compounds, 0.49% hits; S2 cells (HEK-293 line with an ATXN2-luciferase reporter) viability, CellTiter-Fluor protease fluorescence, 24 h; note: potency is the fitted concentration of half-maximal effect; nearly all actives have a fitted effect of over 40% in size
HepG2 tox – HepG2 cytotoxicity, counter-screen for TGF-b inhibitors; HepG2 CAGA-GFP viability, ATP luminescence, 18 h; Potency, µM (series often up to 46.1 µM), for the others: at the highest dose activity change, negative = cytotoxicity, most hits filed as cytotoxic; 410,000 compounds, 0.76% hits; AID 588856; note: potency is the fitted concentration of half-maximal effect
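HepG2 CAGA-GFP cells (1000/well, DMEM with 1% FBS) received compound, then TGF-beta at 500 pg/mL final, and were incubated 18 hours at 37 degrees C. Viability was read by CellTiter-Glo luminescence. Media-only wells were set as complete cell-killing and DMSO as no toxicity.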
Starred values were filed as active, the others as inactive; i = inactive; ? = inconclusive; nt = no result given; ! = not active in a repeat; [ ] = remark or other dose. Unless noted, calls come from the whole dose curve; as a rule, active = well fitted curve in the direction sought with a large enough effect; inconclusive = small, poorly fitted or top-dose-only effect, or another doubt; inactive = no such curve, though single readings can be large; an effect the other way counts as inactive or inconclusive.

SMILES | ATXN2 expr inh | DRD3 agonist | DRD3 antagonist | TGFb inhibitor | S2 tox | HepG2 tox
C=CCn1c(COc2cccc(C)c2C)nnc1SCC(=O)N1CCN(c2ccccc2)CC1 | ? | -3 | -9 | 4.5µM* | i | -69%
COc1cccc(N=Nc2ccc(O)c3ncccc23)c1 | ? | -29 | -110* | ? | 16µM* | -9%
Cc1c(Cl)cccc1-n1nc(C)c2c(C)cc(=O)n(CC(=O)N3CCCc4ccccc43)c21 | ? | -9 | nt | -17% | ? | -31%
C[N+]1(CC(=O)c2ccc(Oc3ccccc3)cc2)CCOCC1 | nt | nt | nt | -1% | nt | 3%
CC(=O)N1CCN(c2ccc(NC(=O)c3ccc(Cl)cc3)cc2)CC1 | -5% | 3 | 26 | -21% | i | -25%
Cc1ccc(S(=O)(=O)N2CCN(S(=O)(=O)c3ccccc3)C2)cc1 | 5% | 3 | -51* | -29% | i | 8%
COc1ccc(CN2CCCC(C(=O)c3ccc4c(c3)OCO4)C2)c(F)c1 (configuration not stated) | -30% | -4 | -59* | -24% | ? | -30%
COc1ccc(OCC(=O)N2CCC(Cc3ccccc3)CC2)cc1 | -6% | 32* | 10 | -9% | i | -2%
Fc1ccccc1-c1nnc2n1N=C(c1ccc(OC(F)F)c(OCC3CC3)c1)CS2 | 11% | nt | nt | -8% | i | -2%
O=C(Nc1ccc(Cl)cc1Cl)[C@@H]1CC=C[C@@H]2CCN(C3CC3)C(=O)[C@@H]21 | nt | nt | nt | ? | nt | 9%
C/C(=N/NS(=O)(=O)c1ccc(C)cc1C)c1c[nH]c2ccccc12 | -18% | 11 | 8 | 18µM* | i | -25%
CS(=O)(=O)N(CC(=O)Nc1ccc2c(c1)OCO2)Cc1ccccc1 | 46% | -3 | -4 | 6% | i | -19%
COc1ccc(-c2nc3scc(CCNC(=O)c4cccc(Br)c4)n3n2)cc1 | ? | 7 | nt | ? | 18µM* | -21%
Cc1ccc(NC(=S)C2=C(O)c3sccc3N(C)S2(=O)=O)cc1 | 2% | 4 | -88* | -2% | i | 5%
C=CC(=O)N=c1sc2ccccc2n1-c1ccccc1 | 18%[11.3 µM] | 1 | 3 | 10µM* | nt | 4.5µM*
CCCOc1ccc(-c2nnc(-c3ccncc3)o2)cc1 | 35% | -4 | -71* | -5% | i | -9%
COc1cc([N+](=O)[O-])cc(/C=N/NC(=O)c2cc(C)nc3ccccc23)c1O | nt | -19 | -56* | -10% | i | -43%
O=C(/C=C/c1ccccc1)c1ccccc1 | 18% | -15 | -11 | ? | i | -70%
CCOC(=O)c1c(CSc2ccccc2)n(C)c2cc(Br)c(O)c(CN(C)C)c12 | ? | -13 | -16 | ? | i | -25%
CCOC(=O)N1CCc2c(sc(NCc3cccs3)c2C(=O)Nc2cc(Cl)ccc2OC)C1 | nt | -4 | nt | ? | nt | -9%
O=C(NCC(c1ccco1)N1CCN(c2ccccc2F)CC1)c1ccco1 (configuration not stated) | -5% | 39* | 2 | -13% | i | 3%
CCOC(=O)C1=C(CSc2nc3c(cc2C#N)CN(C)CC3)OC(N)=C(C#N)C1c1ccccc1 (configuration not stated) | -7% | -9 | -24 | 36% | i | 3%
CCOc1ccccc1CNC(=O)c1ccc2c(c1)nc1n2CCCCC1 | nt | -12 | nt | 6% | nt | -31%
O=C(NCC1CCCO1)c1ccc(S(=O)(=O)N2CCC(c3nc4ccc(Cl)cc4[nH]3)CC2)cc1 (configuration not stated) | ? | -6 | -62* | ? | i | -33%
C=CCN(CC=C)Cc1c(O)ccc2c1oc(=O)c1ccccc12 | -6% | -29 | -62* | 1% | i | 1%
SMILES | ATXN2 expr inh | DRD3 agonist | DRD3 antagonist | TGFb inhibitor | S2 tox | HepG2 tox
O=c1ccn([C@@H]2O[C@H](CO)[C@H](O)[C@@H]2F)c(=O)[nH]1 | -9% | nt | nt | nt | nt | nt
Cc1nc(-c2ccc(F)cc2)c(CC(=O)N(C)CC(=O)Nc2ccc(Cl)c(C(F)(F)F)c2)s1 | ? | -13 | -2 | 18µM* | i | -82%
CCOC(=O)c1ccc(NC(=O)c2c(-c3c(F)cccc3Cl)noc2C)cc1 | -4% | -4 | nt | 20% | i | -9%
CC1(C)CC2(C)OC2C2(C1)N=NC(=Nc1ccccc1)O2 (configuration not stated) | -18% | 4 | 44 | 2.8µM* | 22µM* | -69%
c1ccc2c(CCc3c[nH]c4ccccc34)ccnc2c1 | nt | nt | nt | ? | nt | -34%
Cc1cc[n+](CCC2CCCCC2)c2ccccc12 | nt | nt | nt | ? | nt | -31%
COc1ccc(S(=O)(=O)Cc2ccc(C(=O)NCCCN3CCc4ccccc4C3)o2)cc1 | -12% | -16 | -92* | -12% | i | -39%
CN(C)CCCNc1nc2cc(-c3ccc(F)cc3)sc2c(=O)n1C | 20µM* | -16 | -6 | ? | ? | -85%
C/C=C/c1ccc(OCCCNC(C)CC)c(OC)c1 (configuration not stated) | -19% | -5 | ? | 2% | i | -2%
CS(=O)(=O)c1ccc(S(=O)CC(=O)OCc2ccccc2)c([N+](=O)[O-])c1 (configuration not stated) | ? | -29 | -90* | 4.5µM* | nt | 7.1µM*
CCc1ccc(C(=O)c2cn(CC(=O)Nc3ccc(F)c(F)c3)c3cc(OC)c(OC)cc3c2=O)cc1 | -14% | 0 | nt | ? | i | -22%
CCOC(=O)c1cnc2ccc(OCC)cc2c1N1CCN(c2ccccc2)CC1 | -17% | -1 | -65* | ? | i | -25%
O=C1OCCN1C(=O)[C@H]1[C@H](c2ccccc2)C(c2cccc(Cl)c2)=NN1c1ccccc1 | -2% | 39* | 2 | ? | nt | -1%
Cn1ccnc1Sc1cc(NCCCO)c([N+](=O)[O-])c2nonc12 | ? | -20 | -112* | ? | ? | -26%
